In PubChem BioAssay:
Records with an inconclusive call do not appear. Active and inactive are the calls of the source.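 The calls were made as follows, unless noted: active = normalized viability below 100% at a tested concentration; inactive = the rest.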

How the values were obtained:
[1] = viability loss in pontine glioma line – cell-based, SU-DIPG-XVII, MIPE5.0, CellTiter-Glo, qHTS, dose response (AID 1347060; cut-off not given, nearly all actives have AC50 up to about 26 µM;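 as to AC50: cells exposed to compound for 48 hours before viability readout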); conditions: CellTiter-Glo ATP luminescence
[2] = viability loss in pontine glioma line – cell-based, SU-DIPG-XIII, MIPE4.0, CellTiter-Glo, qHTS, dose response (AID 1347061; cut-off not given, nearly all actives have AC50 up to about 37 µM;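 also: cells exposed to compound for 48 hours before readout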); conditions: CellTiter-Glo ATP luminescence
[3] = viability loss in pontine glioma line – cell-based, JHH-DIPG-1, MIPE4.0, CellTiter-Glo, qHTS, dose response (AID 1347062; cut-off not given, nearly all actives have AC50 up to about 27 µM); conditions: JHH-DIPG-1 viability, CellTiter-Glo ATP luminescence
[4] = viability loss in pontine glioma line – cell-based, SU-DIPG-XIII, MIPE5.0, CellTiter-Glo, qHTS, dose response (AID 1347064; cut-off not given, nearly all actives have AC50 up to about 23 µM;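 as to AC50: cells exposed to compound for 48 hours before the viability read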); conditions: CellTiter-Glo ATP luminescence
[5] = viability loss in pontine glioma line – cell-based, SU-DIPG-XXV, MIPE5.0, CellTiter-Glo, qHTS, dose response (AID 1347065; cut-off not given, nearly all actives have AC50 up to about 26 µM;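 also: cells exposed to compound for 48 hours before ATP readout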); conditions: CellTiter-Glo ATP luminescence
[6] = growth inhibition of DIPG cells – cell-based, MIPE4.0 library, CellTiter-Glo luminescence, qHTS (AID 1347066; cut-off not given, nearly all actives have AC50 up to about 30 µM;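 also: cells exposed to compound for 48 hours before readout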); conditions: SU-DIPG-VI viability, CellTiter-Glo ATP luminescence
[7] = viability loss with induced miR-34 in A549 – imaging, A549 dox-inducible miR-34, nuclei and caspase counts, primary screen (AID 1347080;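 active = compounds whose cell count with miR-34 switched on is under 0.7 times the count with it off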); conditions: A549 miR-34 inducible, Hoechst nuclei count, 48 h
[8] = MELAS cybrid and Rieske KO viability enhancers – cell-based, MELAS cybrids, Rieske KO mouse fibroblasts, CellTiter-Glo, primary screen (AID 1508586;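 active = mean z-score across replicates of 1.96 or higher in either the MELAS or the Rieske mutant cell line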;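 also: z relative to plate mean and SD of compound and empty wells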); conditions: low glucose
[9] = viability loss in pontine glioma line – cell-based, SU-DIPG-IV, MIPE4.0, CellTiter-Glo, qHTS, dose response (AID 1347063; cut-off not given, nearly all actives have AC50 up to about 30 µM;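 also: compound exposure lasted 48 hours before the viability readout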); conditions: CellTiter-Glo ATP luminescence
[10] = JHH-DIPG-1 glioma cell viability, MIPE5.0 library, CellTiter-Glo luminescence, qHTS (AID 1347067; cut-off not given, nearly all actives have AC50 up to about 26 µM;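 also: cells exposed to compound for 48 hours before readout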); conditions: JHH-DIPG-1 glioma viability, CellTiter-Glo ATP luminescence
[11] = growth inhibition of DIPG cells – cell-based, MIPE5.0 library, qHTS (AID 1347068; cut-off not given, nearly all actives have IC50 up to about 30 µM); conditions: SU-DIPG-XXV viability
[12] = compounds altering HSF1 focus formation in cells – imaging, Selleck Cancer Library (AID 1347162; in the data active = plate-normalised HSF1 focus index below about 0.46); conditions: human cells, HSF1 nuclear foci imaging, at 10 µM; SSMD: measured here: HSF1 foci SSMD mean; cell count: measured here: cell number; plate-normalised HSF1 focus index: stronger effect = lower value
[13] = drug combination growth inhibition, ovarian cancer – cell-based, oncology-focused library, rucaparib conditional, profiling panel (AID 1508598); conditions: patient-derived ovarian cancer cells, CellTiter-Glo viability, 144 h, stronger effect = lower value
[14] = stronger effect = lower value, cell number ratio, induced over uninduced
[15] = measured here: relative caspase fold change +Dox/-Dox
[16] = measured here: total cells with miR-34 induction, stronger effect = lower value
[17] = measured here: total cells without miR-34 induction
[18] = MELAS cybrid survival, CellTiter-Glo 48 h, stronger effect = higher value
[19] = Rieske KO mouse fibroblast survival, CellTiter-Glo 72 h

CCc1cccc(CC)c1NC(=O)N1Cc2[nH]nc(NC(=O)c3ccc(N4CCN(C)CC4)cc3)c2C1
0.697: fold change [7, 15]
active: AC50 [1] 0.934 µM | AC50 [2] 14.8 µM | AC50 [4] 2.09 µM | AC50 [5] 0.661 µM
2360: cell count [7, 16]
inactive: outcome [3] | outcome [6] | fold change [7, 14] 1 | z-score [8, 18] -0.115
-0.878: z-score [8, 19]
2350: cell count [7, 17]

CC(C)(O)CCc1ccc(OCc2cc(-c3cccc(OC(F)F)c3)c3ncccc3c2)cc1
inactive: outcome [2] | outcome [3] | outcome [9] | outcome [6]
active: AC50 [1] 23.5 µM | AC50 [10] 23.5 µM

CC(=O)OCCN1C(=O)c2c(C)nc3ccc(S(=O)(=O)N4CCOCC4)cc3c2C1=O
inactive: outcome [1] | outcome [2] | outcome [3] | outcome [4] | outcome [5] | outcome [6] | outcome [10] | outcome [11] | plate-normalised HSF1 focus index [12] 1.12
7180: cell count [12]
2.02: SSMD [12]

Nc1nc2c(c(=O)[nH]1)N(C=O)[C@H](CNc1ccc(C(=O)N[C@@H](CCC(=O)O)C(=O)O)cc1)CN2
inactive: outcome [1] | outcome [2] | outcome [3] | outcome [4] | outcome [5] | outcome [6] | outcome [10] | outcome [11]

COc1nc(C)cnc1NS(=O)(=O)c1cccnc1-c1ccc(-c2nnco2)cc1
0.943: fold change [7, 15]
8800: cell count [7, 17]
inactive: outcome [1] | outcome [2] | outcome [3] | outcome [4] | outcome [5] | outcome [6] | outcome [10] | outcome [11] | fold change [7, 14] 0.916 | plate-normalised HSF1 focus index [12] 1.13 | z-score [8, 18] -0.393 | viability ([13]; at 0.000305 µM, OCI-C5x cells, with rucaparib 10 µM, 100% = cells with rucaparib alone) 110% | viability ([13]; at 0.000305 µM, OCI-C5x cells, without rucaparib) 112% | viability ([13]; at 0.000305 µM, OCI-P5x cells, with rucaparib 20 µM, 100% = cells with rucaparib alone) 102% | viability ([13]; at 0.000305 µM, OCI-P5x cells, without rucaparib) 109% | viability ([13]; at 0.00122 µM, OCI-C5x cells, with rucaparib 10 µM, 100% = cells with rucaparib alone) 108% | viability ([13]; at 0.00122 µM, OCI-C5x cells, without rucaparib) 117% | viability ([13]; at 0.00122 µM, OCI-P5x cells, with rucaparib 20 µM, 100% = cells with rucaparib alone) 106% | viability ([13]; at 0.00122 µM, OCI-P5x cells, without rucaparib) 109% | viability ([13]; at 0.00488 µM, OCI-C5x cells, without rucaparib) 114% | viability ([13]; at 0.00488 µM, OCI-P5x cells, with rucaparib 20 µM, 100% = cells with rucaparib alone) 104% | viability ([13]; at 0.00488 µM, OCI-P5x cells, without rucaparib) 109% | viability ([13]; at 0.0195 µM, OCI-C5x cells, with rucaparib 10 µM, 100% = cells with rucaparib alone) 111% | viability ([13]; at 0.0195 µM, OCI-C5x cells, without rucaparib) 110% | viability ([13]; at 0.0195 µM, OCI-P5x cells, with rucaparib 20 µM, 100% = cells with rucaparib alone) 100% | viability ([13]; at 0.0195 µM, OCI-P5x cells, without rucaparib) 108% | viability ([13]; at 0.0781 µM, OCI-C5x cells, with rucaparib 10 µM, 100% = cells with rucaparib alone) 103% | viability ([13]; at 0.0781 µM, OCI-C5x cells, without rucaparib) 113% | viability ([13]; at 0.0781 µM, OCI-P5x cells, with rucaparib 20 µM, 100% = cells with rucaparib alone) 104% | viability ([13]; at 0.0781 µM, OCI-P5x cells, without rucaparib) 110% | viability ([13]; at 0.313 µM, OCI-C5x cells, with rucaparib 10 µM, 100% = cells with rucaparib alone) 105% | viability ([13]; at 0.313 µM, OCI-C5x cells, without rucaparib) 112% | viability ([13]; at 0.313 µM, OCI-P5x cells, with rucaparib 20 µM, 100% = cells with rucaparib alone) 103% | viability ([13]; at 0.313 µM, OCI-P5x cells, without rucaparib) 108% | viability ([13]; at 1.25 µM, OCI-C5x cells, without rucaparib) 112% | viability ([13]; at 1.25 µM, OCI-P5x cells, with rucaparib 20 µM, 100% = cells with rucaparib alone) 104% | viability ([13]; at 1.25 µM, OCI-P5x cells, without rucaparib) 111% | viability ([13]; at 5 µM, OCI-C5x cells, with rucaparib 10 µM, 100% = cells with rucaparib alone) 106% | viability ([13]; at 5 µM, OCI-C5x cells, without rucaparib) 116% | viability ([13]; at 5 µM, OCI-P5x cells, without rucaparib) 106%
active: viability ([13]; at 0.00488 µM, OCI-C5x cells, with rucaparib 10 µM, 100% = cells with rucaparib alone) 98.1% | viability ([13]; at 1.25 µM, OCI-C5x cells, with rucaparib 10 µM, 100% = cells with rucaparib alone) 97.7% | viability ([13]; at 5 µM, OCI-P5x cells, with rucaparib 20 µM, 100% = cells with rucaparib alone) 99%
0.676: z-score [8, 19]
7220: cell count [12]
8060: cell count [7, 16]
2.08: SSMD [12]
